From PubChem
IMPase Li cell: membrane-permeable IMPase blocker, potentiated with lithium | 210,000 tested, 0.35% active | AID 1457 | Potency, µM (doses to about 59.4 µM), usual class: inhibitors | CHO-M1 cells, IP1 TR-FRET (IP-One), carbachol + lithium;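 further: IP1 builds up when IMPase is blocked and the TR-FRET signal falls; nearly all actives have a fitted effect of over 50% in size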
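Test compounds were applied to CHO-M1 cells previously cultured for 16–30 h at 2000 per well. A small lithium amount accompanied them; after 30 min at 37C, IP1 was quantified by TR-FRET.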
IMPase inh: cell-permeable inhibitors of inositol monophosphatase (IMPase); inhibition (IP1 accumulation), % at 46.1 µM; CHO-M1 cells, IP1 accumulation, HTRF TR-FRET ratio; 120,000 tested, under 10 active; AID 901; active means well fitted curve in the direction sought with a large enough effect in the signal ratio, not every such curve was filed as active; inconclusive means small, poorly fitted or top-dose-only effect, or a change in a side signal; inactive means no such curve, though single readings can be large or run the other way; the % refers to the signal ratio;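 further: cells stimulated with carbachol in lithium chloride buffer; higher means more IMPase inhibition seen as more IP1 and lower FRET ratio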
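Carbachol-driven Gq signalling in CHO-M1 cells (2000/well) generates IP1. Compounds that block IMPase raise IP1 and so reduce the FRET signal from Eu-anti-IP1 and d2-IP1 after a 10 min room-temperature lysis.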
HPGD inh: blocks human HPGD enzyme activity. P15428. purified HPGD, NADH fluorescence kinetic, PGE2 substrate. Potency, µM, hits mostly inhibitors. 150,000 tested, 4.3% active. AID 894; active means well fitted inhibition curve with a large enough effect, not every such curve was filed as active; inconclusive means small, poorly fitted or top-dose-only effect, or another doubt; inactive means no such curve, though single readings can be large or run the other way
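20 nM HPGD preincubated 15 min at room temperature with compound in 50 mM Tris-HCl pH 8, 0.01% Tween 20. Started with 1 mM NAD+ and 30 uM prostaglandin E2; NADH fluorescence (360/450 nm) read 5 times over 30-s intervals, last minus first.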
15-hLO-2 inh: 15-hLO-2 (ALOX15B) enzyme inhibition. O15296. purified 15hLO-2, xylenol orange hydroperoxide absorbance. Potency, µM (titrated, usually from 57.1 µM), actives largely listed as inhibitors. 110,000 tested, 0.56% active; further: nearly all actives have a fitted effect of over 60% in size
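Screening format was qHTS against 50 nM purified 15hLO-2 in Hepes pH 7.5 with detergent. Activity follows hydroperoxide formation from 45 uM arachidonic acid, measured as 573:405 nm absorbance ratio of the ferric-xylenol orange complex.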
ALOX12 inhib: inhibitors of human 12-lipoxygenase (ALOX12) | purified 12-hLO, xylenol orange hydroperoxide absorbance | Potency, µM (highest dose often 57.1 µM), actives largely listed as inhibitors | 150,000 tested, 0.12% active | AID 1452; further: nearly all actives have a fitted effect of over 55% in size
Target sequence (P18054 whole entry, looked up): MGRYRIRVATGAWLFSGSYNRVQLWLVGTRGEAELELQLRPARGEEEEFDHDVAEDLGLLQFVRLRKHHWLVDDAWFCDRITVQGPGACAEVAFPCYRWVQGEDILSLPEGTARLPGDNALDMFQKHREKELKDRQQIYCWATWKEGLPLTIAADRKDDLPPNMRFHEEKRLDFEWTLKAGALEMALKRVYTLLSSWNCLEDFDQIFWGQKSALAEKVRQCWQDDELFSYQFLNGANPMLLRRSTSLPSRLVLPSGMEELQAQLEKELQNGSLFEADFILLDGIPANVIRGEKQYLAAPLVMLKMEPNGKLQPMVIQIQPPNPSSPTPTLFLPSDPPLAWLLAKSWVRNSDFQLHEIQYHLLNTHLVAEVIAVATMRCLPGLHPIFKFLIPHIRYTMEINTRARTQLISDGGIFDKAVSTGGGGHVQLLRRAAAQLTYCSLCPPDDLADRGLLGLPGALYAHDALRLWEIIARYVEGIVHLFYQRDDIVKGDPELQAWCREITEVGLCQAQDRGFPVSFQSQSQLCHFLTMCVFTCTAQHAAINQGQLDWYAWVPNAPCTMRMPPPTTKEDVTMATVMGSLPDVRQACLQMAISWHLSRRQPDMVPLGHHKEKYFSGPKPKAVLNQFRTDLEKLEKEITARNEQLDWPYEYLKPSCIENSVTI
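Hydroperoxide formation by human 12-lipoxygenase from 40 uM arachidonic acid was followed colorimetrically via ferric-xylenol orange complex, using the 573/405 nm absorbance ratio. Enzyme concentration was 150 nM, with 30 min reaction at room temperature.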
PNC assembly inh: inhibitors of perinucleolar compartment assembly; activity change (PNC), negative = inhibition, % at 10 µM; AID 2417; 140,000 tested, 3.1% active; PC3M PTB-GFP, PNC prevalence imaging, 16 h; hits give low values;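 active means readout at or below -70, meaning at least 70% loss of cells showing the perinucleolar compartment, a nuclear body marking cancer cells; inconclusive means readout between -30 and a set limit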
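Compounds are pinned in duplicate onto adhered PC3M cells stably expressing GFP-tagged PTB and incubated 16 h at 37 C. Cells are then fixed, nuclei stained with Hoechst, and PNC-positive cells counted.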
Hits are given with their value; - = inactive; ? = inconclusive; . = no result given; [ ] = another dose, or the depositor's remark. Sampled rows, rich in hits. Any-hit rate of the full collection: about 5.4%. Unless noted, the call rests on the fitted dose curve; in most records, active means well fitted curve in the direction sought with a large enough effect; inconclusive means small, poorly fitted or top-dose-only effect, or another doubt; inactive means no such curve, though single readings can be large; an effect the other way counts as inactive or inconclusive.

SMILES	IMPase Li cell	IMPase inh	HPGD inh	15-hLO-2 inh	ALOX12 inhib	PNC assembly inh
Cc1ccc(NC(N)=S)cc1	-	.	-	.	-	-
O=C(c1ccccc1)N1CCCCCC1	-	.	4.5µM	.	-	-
COc1cccc(/C=N/NC(=O)c2cc3c(OC)c(OC)ccc3[nH]2)c1OC	-	.	?	.	-	-84
O[C@@H](C1=C/C(=C\c2ccncc2)c2ccccc21)c1ccncc1	-	.	-	-[11.4 µM]	-[11.4 µM]	.
Cc1ccc(-c2nn(C)c(=O)c3ccccc23)cc1S(=O)(=O)N1CCOCC1	-	-	14µM	.	-	-
C[C@@]12C[C@H](O)[C@@H]3[C@H](CCC4=CC(=O)CC[C@]43C)[C@H]1CC[C@@H]2c1csc(N)n1	.	.	.	-[11.4 µM]	-[11.4 µM]	.
O=C(Nc1ccccc1)c1ccccc1O	-	-	?	-	-	-
C[N@+]1(CCC(=O)c2ccccc2)CC[C@H]2CC[C@H](C2)C1	-	.	-	-[11.4 µM]	-[11.4 µM]	.
O=C(C1CCCN(Cc2ccccc2)C1)N1CCCCC1 (stereo not given)	-	-	28µM	-	-	-
Nc1nccc(Nc2ccc(S(N)(=O)=O)cc2)n1	-	.	-	-[11.4 µM]	-[11.4 µM]	.
Cc1ccc(-c2n[nH]c(=O)c3ccccc23)cc1S(=O)(=O)NCCN1CCOCC1	-	-	13µM	-	-	-
CC(=O)c1cnc2nc(C)nn2c1C	-	-	-	-	-	-
Cc1ccc(C(=O)COC(=O)CCC(=O)Nc2ccc(Oc3ccccc3)cc2)cc1	.	-	.	.	.	.
O=[N+]([O-])c1cc(Cl)ccc1-c1nc(-c2ccccc2)no1	-	.	14µM	.	-	?
Cn1c(-c2sc3cc(C(F)(F)F)cnc3c2-c2cccnc2)n[nH]c1=S	-	-	28µM	-	-	-
Cc1nc(-c2cccc(S(=O)(=O)N3CCOCC3)c2)cs1	-	-	25µM	?	-	-
COc1cccc(-n2nnc3c(=O)n(Cc4ccc(C)cc4)cnc32)c1	-	-	?	-	-	-
CC#CCN1c2ccccc2[C@]23C[C@@H](C(=O)OC)N(S(=O)(=O)c4ccc([N+](=O)[O-])cc4)C2=NC(C(=O)OC)=C(C(=O)OC)[C@H]13	-	.	-	.	-[11.4 µM]	.
COc1ccc(-c2nc3c(c4c2C[C@H](c2ccccc2)OC4)CN(C(=O)NCc2ccco2)CC3)c(C)c1	-	.	-	.	-[11.4 µM]	.
O=C(C1CC(c2ccccc2O)=NO1)N1CCc2ccccc2C1 (stereo not given)	-	-	16µM	-	-	-
CCOc1ccc(OCC)c(NC(=O)C2CCN(S(=O)(=O)c3ccc(Br)s3)CC2)c1	.	-	.	.	.	.
CC(C)(C)C(=O)CNS(=O)(=O)c1ccc(S(=O)(=O)NC2CCCC2)cc1	-	-	-	-	-	-82
CCOC(=O)c1ccc(-n2c(=S)sc3c(=O)[nH]c(C)nc32)cc1	-	-	6.31µM	-	-	?
Cc1ccc(C=Nc2ccccc2C(N)=O)cc1	-	-	?	-	-	-113.4
CCN(CC)CCCNC(=O)c1ccc(-n2c(=O)c(=O)[nH]c3ccccc32)cc1	.	.	-	.	-	.
SMILES	IMPase Li cell	IMPase inh	HPGD inh	15-hLO-2 inh	ALOX12 inhib	PNC assembly inh
CN1CCc2nc(SCc3ccc(C(C)(C)C)cc3)c(C#N)cc2C1	-	-	28µM	.	-	-
CC(C)CCN=Cc1c(O)n(-c2ccccc2)c(=O)c2ccccc12	-	-	-	-	-	?
COCCNC(=O)C1CCN(S(=O)(=O)c2ccccc2)CC1	-	-	25.1µM	-	-	-
CC(O)Cn1cnc2c1c(=O)n(C)c(=O)n2C (stereo not given)	-	.	-	.	-	-115
O=C(CSc1nc2ccccc2s1)c1cc2ccccc2o1	-	-	22µM	-	-	-
O=C(c1ccc(F)cc1)N1CCN(Cc2ccccc2Br)CC1	-	-[1.84 µM]	-	-[11.4 µM]	-	-99
Clc1ccc(Cn2ncc3c(NCc4ccccc4)ncnc32)c(Cl)c1	-	.	20µM	.	-	-
Cc1ccc(C)c(Cn2nnc3c(=O)[nH]c(C4CCN(C(=O)c5cccs5)CC4)nc32)c1	-	-	0.56µM	-	-	-
Cc1cccc(/C=N/n2c(-c3cc(-c4ccccc4)n[nH]3)n[nH]c2=S)c1	-	.	5.01µM	.	-	-
CC(C)C[C@@H](/C=C/S(C)(=O)=O)NC(=O)[C@H](CC(C)C)NC(=O)[C@H](CC(C)C)NC(=O)OCc1ccccc1	-	.	.	.	.	.
CC(=O)c1cccc(Nc2nc(-c3cccc([N+](=O)[O-])c3)cs2)c1	-	-	-	-	-	-85
COc1cccc(C(=O)N2CCOCC2)c1OC	-	.	.	.	.	.
O=C1NN(c2ccccc2)C(=O)/C1=C/c1ccc(Sc2cccc3ccccc23)o1	-	-	17.8µM	.	-	-
CN(C(=O)c1c(O)c2ccccc2n(C)c1=O)c1ccccc1	-	-	-	-	-	.
O=C(c1ccc(N2C(=O)C3CC=C(Cl)CC3C2=O)cc1)N1CCOCC1 (stereo not given)	-	.	.	.	.	.
COc1ccc(CC(=O)OCc2nnc(-c3ccccc3)o2)cc1	-	.	.	.	.	.
N#Cc1c(-c2ccco2)cc(-c2cccnc2)nc1N	.	-	.	?	-	-
CCOc1ccccc1N(CC(=O)N1CCc2ccccc2C1)S(=O)(=O)c1ccccc1	.	-	.	.	.	.
COc1ccccc1NC(=O)C1CCCN(c2nc(C)cc(C)n2)C1 (stereo not given)	-	-	-	.	-	-
Cn1ncc(Cl)c1C(=O)NC(=S)Nc1sc2c(c1C#N)CCCCC2	-	-	25µM	?	-	-
C[C@H]1CCCC2(CC[N+](C)(CCC[N+](C)(C)C)CC2)C1 (stereo not given in full)	-	.	-	-[11.4 µM]	-[11.4 µM]	.
Cc1ccc(O)c(NC(=O)CCSc2nc(-c3ccco3)cc(C(F)(F)F)n2)c1	.	-	.	.	.	.
O=C(c1sccc1-n1cccc1)N1CCCC1	-	-	-	-	-	-83.4
Cc1ccc(-c2cc(C(=O)Nc3cc(C)ccc3C)[nH]n2)c(O)c1	-	-	-	.	-	-84.3
O=C(CN1CCC(C(O)(c2ccccc2)c2ccccc2)CC1)Nc1cc(Cl)ccc1Cl	-	-	-	-	-	-100
c1ccc2sc(SSc3nc4ccccc4s3)nc2c1	-	.	10µM	?	-	.
Cc1ccc(C(=O)Nc2ncc(Cc3ccc(F)cc3)s2)o1	-	-	?	-	-	-
CN(C)Cc1ccc(-c2cc3onc(-c4ccccc4)c3c(=O)n2C)cc1	-	.	-	-[11.4 µM]	-[11.4 µM]	.
COc1cc(C2=NOC(C(=O)NCc3cccs3)C2)cc(OC)c1OC (stereo not given)	-	-	-	-	-	-104
